# The panel holds about 79,000 compounds, 15% with a hit somewhere; the sample as a whole holds those more often. A number with no mark means an inactive call. Active and inactive are the calls of the source. Rule as the data show it: active = growth inhibition above about 70%; inactive = the rest.
# How the values were obtained:
# [1] = NCI Yeast Anticancer Drug Screen. Data for the rad52 strain (AID 147);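 also: 0% = growth of vehicle-treated control cultures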; details: S. cerevisiae rad52 mutant growth inhibition, stronger effect = higher value
# Method in brief: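 Genetically altered yeast (DNA damage repair defect) treated with compound; inhibition calculated relative to vehicle.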
# [2] = NCI Yeast Anticancer Drug Screen. Data for the rad50EPP+ strain (AID 151);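 also: 0% = growth of vehicle-treated control cultures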; details: S. cerevisiae rad50 mutant strain, stronger effect = higher value
# Method in brief: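 Strain rad50EPP+; compound exposure; % growth inhibition vs vehicle.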
# [3] = NCI Yeast Anticancer Drug Screen. Data for the mgt1 strain (AID 153); details: S. cerevisiae mgt1 mutant growth inhibition, stronger effect = higher value
# Method in brief: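 Read-out: yeast growth inhibition vs vehicle control. Strain mgt1, drawn from a panel altered in DNA damage repair or cell cycle control.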
# [4] = NCI Yeast Anticancer Drug Screen. Data for the rad50 strain (AID 155);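 also: 0% = growth of vehicle-only cultures of the same strain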; details: S. cerevisiae rad50 strain growth inhibition, stronger effect = higher value
# Method in brief: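 Vehicle-treated cultures provide the reference for the growth inhibition reported for compound-exposed, repair-deficient yeast.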
# [5] = NCI Yeast Anticancer Drug Screen. Data for the mec2-1 strain (AID 157); details: S. cerevisiae mec2-1 strain, stronger effect = higher value
# Method in brief: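 Cells of the genetically defined mec2-1 yeast strain are incubated with test compound. Inhibition of growth is calculated against vehicle-treated controls.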
# [6] = NCI Yeast Anticancer Drug Screen. Data for the sgs1 mgt1 strain (AID 161);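 also: 0% = growth of cultures given vehicle only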; details: S. cerevisiae sgs1 mgt1 strain, stronger effect = higher value
# Method in brief: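 Test agents were incubated with a DNA-repair-mutant yeast strain. Growth was then read and compared against vehicle-treated controls.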
# [7] = NCI Yeast Anticancer Drug Screen. Data for the CLN2oe strain (AID 163);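 also: 0% = growth of vehicle-only control cultures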; details: S. cerevisiae CLN2oe strain, stronger effect = higher value
# Method in brief: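 Strain altered in cell-cycle control, incubated with compound; growth compared to solvent-treated controls.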
# [8] = NCI Yeast Anticancer Drug Screen. Data for the cln2 rad14 strain (AID 165);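 also: 0% = growth equal to vehicle treated cultures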; details: S. cerevisiae cln2 rad14 strain, stronger effect = higher value
# Method in brief: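 The screen exposed genetically defined yeast (cln2 rad14) to test compounds and scored growth inhibition relative to vehicle-treated controls.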
# [9] = NCI Yeast Anticancer Drug Screen. Data for the bub3 strain (AID 167); details: S. cerevisiae bub3 mutant strain, stronger effect = higher value
# Method in brief: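 Mutant yeast screening strain plus compound; vehicle-treated cultures serve as the 0% inhibition reference.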
# [10] = NCI Yeast Anticancer Drug Screen. Data for the wt2 strain (AID 169); details: S. cerevisiae wt2 strain growth inhibition, stronger effect = higher value
# Method in brief: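 Steps: yeast strain treated with compound; growth recorded; inhibition calculated relative to cultures given vehicle alone.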
# [11] = NCI Yeast Anticancer Drug Screen. Data for the mlh1 strain (AID 171);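 also: 0% = growth of vehicle-treated control cultures of the same strain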; details: S. cerevisiae mlh1 strain growth inhibition, stronger effect = higher value
# Method in brief: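 Yeast screen: mutant strain plus compound, growth scored against vehicle control wells.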
# [12] = NCI Yeast Anticancer Drug Screen. Data for the sgs1 strain (AID 173);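 also: 0% = growth of vehicle-only control cultures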; details: S. cerevisiae sgs1 mutant, stronger effect = higher value
# Method in brief: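 Inhibition of yeast growth served as the measure. The mutant strain was treated with each compound, and growth was normalised to cultures receiving vehicle alone.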
# [13] = NCI Yeast Anticancer Drug Screen. Data for the mlh1 rad18 strain (AID 175); details: S. cerevisiae mlh1 rad18 strain growth inhibition, stronger effect = higher value
# Method in brief: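 Compound-treated yeast growth, normalised to vehicle controls. Strain bears defined DNA repair mutations.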
# [14] = NCI Yeast Anticancer Drug Screen. Data for the rad18 strain (AID 177); details: S. cerevisiae rad18 mutant growth inhibition, stronger effect = higher value
# Method in brief: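 Inhibition values reflect reduced yeast growth compared with vehicle-treated controls, using a strain engineered with a DNA damage repair defect.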
# [15] = NCI Yeast Anticancer Drug Screen. Data for the wt1 strain (AID 149);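 also: 0% = growth of vehicle-treated wt1 cultures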; details: S. cerevisiae wt1 strain (SPY 50644) growth inhibition, stronger effect = higher value
# Method in brief: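 Each compound is tested on wt1 yeast and the loss of growth versus vehicle gives the inhibition value.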
# [16] = NCI Yeast Anticancer Drug Screen. Data for the rad14 strain (AID 159);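 also: 0% = growth of vehicle-treated control cultures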; details: S. cerevisiae rad14 strain growth inhibition, stronger effect = higher value
# Method in brief: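 Inhibition of growth is reported for a repair-deficient yeast mutant following compound treatment, calculated relative to cultures that received vehicle.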
# [17] = at 5.0 µM (retest, dose inferred, filed as 0.5)
# [18] = at 50.0 µM (retest, dose inferred, filed as 5.0)
structure (smiles),measurement,setting,value
CC(=O)OC1CCC2(C)C(=CCC3C4CCC5(OC6CC(C)CN(C(C)=O)C6C5C)C(C)=C4C(=O)C32)C1 (stereo unspecified),growth inhibition,[1]; at 1.2 µM,18%
same,growth inhibition,[1]; at 3.7 µM,12%
same,growth inhibition,[1]; at 11.0 µM,57%
same,growth inhibition,[1]; at 33.0 µM,97% (active)
same,growth inhibition,[1]; at 100.0 µM,96% (active)
same,growth inhibition,[2]; at 1.2 µM,-39%
same,growth inhibition,[2]; at 3.7 µM,-28%
same,growth inhibition,[2]; at 11.0 µM,-7%
same,growth inhibition,[2]; at 33.0 µM,6%
same,growth inhibition,[2]; at 100.0 µM,-1%
same,growth inhibition,[3]; at 1.2 µM,-26%
same,growth inhibition,[3]; at 3.7 µM,-30%
same,growth inhibition,[3]; at 11.0 µM,61%
same,growth inhibition,[3]; at 33.0 µM,97% (active)
same,growth inhibition,[3]; at 100.0 µM,96% (active)
same,growth inhibition,[4]; at 1.2 µM,-49%
same,growth inhibition,[4]; at 3.7 µM,-31%
same,growth inhibition,[4]; [17],0%
same,growth inhibition,[4]; at 11.0 µM,61%
same,growth inhibition,[4]; at 33.0 µM,94% (active)
same,growth inhibition,[4]; [18],96% (active)
same,growth inhibition,[4]; at 50.0 µM,83.2% (active)
same,growth inhibition,[4]; at 100.0 µM,95% (active)
same,growth inhibition,[5]; at 1.2 µM,-32%
same,growth inhibition,[5]; at 3.7 µM,-32%
same,growth inhibition,[5]; [17],-9%
same,growth inhibition,[5]; at 11.0 µM,3%
same,growth inhibition,[5]; at 33.0 µM,96% (active)
same,growth inhibition,[5]; [18],98% (active)
same,growth inhibition,[5]; at 50.0 µM,68.4%
same,growth inhibition,[5]; at 100.0 µM,89% (active)
same,growth inhibition,[6]; [17],7%
same,growth inhibition,[6]; [18],96% (active)
same,growth inhibition,[6]; at 50.0 µM,69.4%
same,growth inhibition,[7]; at 1.2 µM,1%
same,growth inhibition,[7]; at 3.7 µM,-12%
same,growth inhibition,[7]; at 11.0 µM,41%
same,growth inhibition,[7]; at 33.0 µM,98% (active)
same,growth inhibition,[7]; at 100.0 µM,92% (active)
same,growth inhibition,[8]; [17],17%
same,growth inhibition,[8]; [18],98% (active)
same,growth inhibition,[8]; at 50.0 µM,84.2% (active)
same,growth inhibition,[9]; at 1.2 µM,-2%
same,growth inhibition,[9]; at 3.7 µM,-23%
same,growth inhibition,[9]; [17],32%
same,growth inhibition,[9]; at 11.0 µM,24%
same,growth inhibition,[9]; at 33.0 µM,96% (active)
same,growth inhibition,[9]; [18],98% (active)
same,growth inhibition,[9]; at 50.0 µM,81.2% (active)
same,growth inhibition,[9]; at 100.0 µM,95% (active)
same,growth inhibition,[10]; at 1.2 µM,-9%
same,growth inhibition,[10]; at 3.7 µM,-4%
same,growth inhibition,[10]; at 11.0 µM,53%
same,growth inhibition,[10]; at 33.0 µM,97% (active)
same,growth inhibition,[10]; at 100.0 µM,59%
same,growth inhibition,[11]; at 1.2 µM,-17%
same,growth inhibition,[11]; at 3.7 µM,-21%
same,growth inhibition,[11]; at 11.0 µM,51%
same,growth inhibition,[11]; at 33.0 µM,96% (active)
same,growth inhibition,[11]; at 100.0 µM,90% (active)
same,growth inhibition,[12]; at 1.2 µM,-10%
same,growth inhibition,[12]; at 3.7 µM,-9%
same,growth inhibition,[12]; at 11.0 µM,54%
same,growth inhibition,[12]; at 33.0 µM,96% (active)
same,growth inhibition,[12]; at 100.0 µM,93% (active)
same,growth inhibition,[13]; [17],-10%
same,growth inhibition,[13]; [18],98% (active)
same,growth inhibition,[13]; at 50.0 µM,76.8% (active)
same,growth inhibition,[14]; at 1.2 µM,-1%
same,growth inhibition,[14]; at 3.7 µM,15%
same,growth inhibition,[14]; at 11.0 µM,75% (active)
same,growth inhibition,[14]; at 33.0 µM,96% (active)
same,growth inhibition,[14]; at 100.0 µM,95% (active)
CC(C)(CN1CCCCC1)C(=O)CC(SCCS(=O)(=O)O)c1ccc(Br)cc1 (stereo unspecified),growth inhibition,[15]; at 1.2 µM,3%
same,growth inhibition,[15]; at 3.7 µM,6%
same,growth inhibition,[15]; at 11.0 µM,9%
same,growth inhibition,[15]; at 33.0 µM,11%
same,growth inhibition,[15]; at 100.0 µM,24%
same,growth inhibition,[2]; at 1.2 µM,-2%
same,growth inhibition,[2]; at 3.7 µM,-4%
same,growth inhibition,[2]; at 11.0 µM,-4%
same,growth inhibition,[2]; at 33.0 µM,0%
same,growth inhibition,[2]; at 100.0 µM,14%
same,growth inhibition,[3]; at 1.2 µM,-1%
same,growth inhibition,[3]; at 3.7 µM,0%
same,growth inhibition,[3]; at 11.0 µM,8%
same,growth inhibition,[3]; at 33.0 µM,21%
same,growth inhibition,[3]; at 100.0 µM,59%
same,growth inhibition,[4]; at 1.2 µM,-2%
same,growth inhibition,[4]; at 3.7 µM,-5%
same,growth inhibition,[4]; [17],13%
same,growth inhibition,[4]; at 11.0 µM,-1%
same,growth inhibition,[4]; at 33.0 µM,24%
same,growth inhibition,[4]; [18],32%
same,growth inhibition,[4]; at 50.0 µM,73.8% (active)
same,growth inhibition,[4]; at 100.0 µM,50%
same,growth inhibition,[5]; at 1.2 µM,1%
same,growth inhibition,[5]; at 3.7 µM,6%
same,growth inhibition,[5]; [17],-7%
same,growth inhibition,[5]; at 11.0 µM,14%
same,growth inhibition,[5]; at 33.0 µM,18%
same,growth inhibition,[5]; [18],11%
same,growth inhibition,[5]; at 50.0 µM,52.9%
same,growth inhibition,[5]; at 100.0 µM,36%
same,growth inhibition,[16]; at 1.2 µM,6%
same,growth inhibition,[16]; at 3.7 µM,19%
same,growth inhibition,[16]; at 11.0 µM,42%
same,growth inhibition,[16]; at 33.0 µM,39%
same,growth inhibition,[16]; at 100.0 µM,51%
same,growth inhibition,[6]; [17],5%
same,growth inhibition,[6]; [18],4%
same,growth inhibition,[6]; at 50.0 µM,68.5%
same,growth inhibition,[7]; at 1.2 µM,2%
same,growth inhibition,[7]; at 3.7 µM,4%
same,growth inhibition,[7]; at 11.0 µM,13%
same,growth inhibition,[7]; at 33.0 µM,25%
same,growth inhibition,[7]; at 100.0 µM,33%
same,growth inhibition,[8]; [17],13%
same,growth inhibition,[8]; [18],26%
same,growth inhibition,[8]; at 50.0 µM,56.7%
same,growth inhibition,[9]; at 1.2 µM,1%
same,growth inhibition,[9]; at 3.7 µM,6%
same,growth inhibition,[9]; [17],-4%
same,growth inhibition,[9]; at 11.0 µM,17%
same,growth inhibition,[9]; at 33.0 µM,29%
same,growth inhibition,[9]; [18],56%
same,growth inhibition,[9]; at 50.0 µM,74.7% (active)
same,growth inhibition,[9]; at 100.0 µM,61%
same,growth inhibition,[11]; at 1.2 µM,3%
same,growth inhibition,[11]; at 3.7 µM,6%
same,growth inhibition,[11]; at 11.0 µM,17%
same,growth inhibition,[11]; at 33.0 µM,26%
same,growth inhibition,[11]; at 100.0 µM,52%
same,growth inhibition,[12]; at 1.2 µM,2%
same,growth inhibition,[12]; at 3.7 µM,11%
same,growth inhibition,[12]; at 11.0 µM,28%
same,growth inhibition,[12]; at 33.0 µM,42%
same,growth inhibition,[12]; at 100.0 µM,62%
same,growth inhibition,[13]; [17],3%
same,growth inhibition,[13]; [18],21%
same,growth inhibition,[13]; at 50.0 µM,65.2%
same,growth inhibition,[14]; at 1.2 µM,2%
same,growth inhibition,[14]; at 3.7 µM,15%
same,growth inhibition,[14]; at 11.0 µM,29%
same,growth inhibition,[14]; at 33.0 µM,25%
same,growth inhibition,[14]; at 100.0 µM,55%
CN1CCc2ccccc2C1Cc1ccccc1NC(=O)c1sc2ccccc2c1Cl (stereo unspecified),growth inhibition,[15]; at 1.2 µM,-23%
same,growth inhibition,[15]; at 3.7 µM,-22%
same,growth inhibition,[15]; at 11.0 µM,-13%
same,growth inhibition,[15]; at 33.0 µM,22%
same,growth inhibition,[15]; at 100.0 µM,88% (active)
same,growth inhibition,[2]; at 1.2 µM,-21%
same,growth inhibition,[2]; at 3.7 µM,-9%
same,growth inhibition,[2]; at 11.0 µM,19%
same,growth inhibition,[2]; at 33.0 µM,68%
same,growth inhibition,[2]; at 100.0 µM,83% (active)
same,growth inhibition,[3]; at 1.2 µM,-19%
same,growth inhibition,[3]; at 3.7 µM,-24%
same,growth inhibition,[3]; at 11.0 µM,19%
same,growth inhibition,[3]; at 33.0 µM,95% (active)
same,growth inhibition,[3]; at 100.0 µM,93% (active)
same,growth inhibition,[4]; at 1.2 µM,-33%
same,growth inhibition,[4]; at 3.7 µM,-36%
same,growth inhibition,[4]; [17],8%
same,growth inhibition,[4]; at 11.0 µM,-22%
same,growth inhibition,[4]; at 33.0 µM,29%
same,growth inhibition,[4]; [18],97% (active)
same,growth inhibition,[4]; at 50.0 µM,96.8% (active)
same,growth inhibition,[4]; at 100.0 µM,90% (active)
same,growth inhibition,[5]; at 1.2 µM,-39%
same,growth inhibition,[5]; at 3.7 µM,-29%
same,growth inhibition,[5]; [17],-7%
same,growth inhibition,[5]; at 11.0 µM,-2%
same,growth inhibition,[5]; at 33.0 µM,36%
same,growth inhibition,[5]; [18],68%
same,growth inhibition,[5]; at 50.0 µM,98% (active)

# Source: PubChem BioAssay (NCI)
